Results as given in PubChem BioAssay AID488841 (Sanford-Burnham Center for Chemical Genomics, 2010).
The whole screen tested about 1,400 compounds, of which about 380 (27%) were called active.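 Rule for the calls: active = mean inhibition above 50% across duplicate retests at 10 µM; inactive = the rest.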 The list shows a part of the results.

experiment: inhibition of NALP1/ASC/caspase-1 reporter signal in yeast, confirmation, NALP1 inhibitor project, S. cerevisiae, luminescence, single concentration (AID 488841);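 note: plate controls were DMSO in galactose medium for no effect and cells in plain SD medium for full effect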; settings: S. cerevisiae NALP1/ASC/Caspase-1 reporter, beta-gal luminescence; at 10 µM; hits give high values

inhibition, active:
COc1ccc(/C=C2\COc3ccccc3C2=O)cc1OC 72.8%
Cc1cccc(NCc2nc3ccccc3n2C)c1 66%
C#C[C@]1(O)CC[C@H]2[C@@H]3CCc4cc(O)ccc4[C@H]3CC[C@@]21C 65.4%
O=[N+]([O-])/C=C/c1ccc2c(ccn2Cc2ccccc2)c1 99.9%
COCCN(CCOC)c1ncnc2c1cnn2-c1ccc(Cl)cc1 56.8%
O=S(=O)(Nc1cc(Sc2cccc3cccnc23)c(O)c2ccccc12)c1ccc(F)cc1 56.7%
Fc1ccccc1-c1ccc(/C=N/Nc2nc3ccccc3[nH]2)o1 60.4%
COC(=O)c1ccc(Oc2ccc(S(=O)(=O)N3CCCCC3)cc2N)cc1 92.3%
C(=C\c1nc(N2CCCC2)c2ccccc2n1)/c1ccccc1 78.1%
CCOC(=O)N/N=C/c1ccc(N(CC)CC)cc1O 52.4%
CCOC(=O)COc1ccccc1/C=C\[N+](=O)[O-] 101%
COC(=O)Cn1nc(-c2ccccc2)c2ccccc21 99.7%
CCN(CC)c1ccc(/C=C2/SC(=O)N(C(C)C)C2=O)o1 65.5%
CCCNC(=O)c1nnsc1S(=O)c1ccc(Cl)cc1 (stereo not given) 99.3%
COc1ccc(CNCCC(c2ccc(F)cc2)c2ccc(OC)cc2)cc1 (stereo not given) 65.8%
C=CCOc1ccc2ccccc2c1/C=N/O 52.7%
N#Cc1ccc(NC(=O)Nc2ccc(Cl)cc2)cc1 67%
Oc1c(Cl)cc(Cl)c(Cl)c1Cc1c(O)c(Cl)cc(Cl)c1Cl 99.9%

inhibition, inactive:
COC(=O)c1ccccc1NC(=O)N1CCN(C/C=C/c2ccccc2)CC1 39.6%
COc1ccccc1OCCCCN1CCN(c2ccccc2OC)CC1 17.7%
O=C(Nc1cccc(N=Cc2cc(Br)cc(Br)c2O)c1)c1ccco1 39.2%
COc1ccc(/C=N/OC(=O)Nc2ccccc2)cc1[N+](=O)[O-] 23.2%
CCOc1oc(-c2ccc(OC)cc2)nc1C(F)(F)F 24.1%
O=C(Cn1nnc2ccccc21)OCC(=O)c1ccc(Cl)cc1 40.5%
Cc1cccc(N2C(=O)CC(Sc3ccccc3C(=O)O)C2=O)c1 (stereo not given) 42.5%
O=C(NCc1cccnc1)C1CCN(S(=O)(=O)c2cccnc2)CC1 33.3%
CC(C)C(=O)c1cc2c(cc1NC(=O)Nc1cccc3ccccc13)OCCO2 28.3%
S=C(NC1CCCCC1)NN(c1ccccc1)c1ccccc1 21.3%
COc1ccc(NCc2ccc([N+](=O)[O-])s2)c(OC)c1 49.1%
Cc1cccc(C(=O)NCc2ccc(S(N)(=O)=O)cc2)c1[N+](=O)[O-] 36.4%
CCOC(=O)c1cccnc1SCC(=O)NCc1ccccc1 41.5%
CCOC(=O)C(=O)C1=C(N2CCOCC2)/C(=C\c2ccc(F)cc2)CC1 33.4%
O=C(c1ccccc1-c1ccccc1)N1CCN(c2ccccn2)CC1 29.1%
O=C(O)C1CCN(C(=O)c2csc(-c3ccc4c(c3)CCO4)n2)CC1 22.9%
CC(C)Cc1nnc(NC(=O)CSc2nc(N)cc(=O)[nH]2)s1 23.4%
CN(CC(=O)NC(=O)NCc1ccccc1)Cc1cccc(Cl)c1Cl 32.5%
CCn1nc(C)cc1Nc1ccccc1 22.3%
Cc1oc(-c2ccccc2Cl)nc1CSc1nc2c(c(=O)[nH]1)CCC2 31.5%
CCc1cccc2c(C(=O)CSc3nncn3-c3ccc(OC)cc3)c[nH]c12 25.8%
Clc1ccc2c(N/N=C/c3ccc(Br)cc3)ccnc2c1 47.6%
CCCCNC(=O)Nc1cc(C)on1 23.2%
COc1ccc(NCc2ccc([N+](=O)[O-])s2)cc1 14.8%
Clc1ccc2c(N/N=C/c3ccccc3Br)ccnc2c1 39%
CC(C)c1ccc(CN2CCN(C(=O)CCl)CC2)cc1 39.5%
CCCc1cc(C(=O)Nc2ccc(F)cc2F)no1 36.5%
Cc1[nH][nH]c(=O)c1C(c1ccc(-c2ccc(Cl)c(Cl)c2)o1)c1c(C)[nH][nH]c1=O 24.6%
O=C(CC1Sc2ncnn2C1=O)Nc1ccc(Br)cc1 (stereo not given) 41.1%
CC1=C(OC(=O)c2ccc(Br)cc2)C(C)(C)C(c2ccccc2)OC1=O (stereo not given) 24.7%
CC1(C)CC(=O)c2c(-c3cccs3)n[nH]c2C1 38.8%
COc1cccc(NC(=O)Cn2cnc3sc(C)c(S(=O)(=O)N4CCCCC4)c3c2=O)c1 20.9%
CCOC(=O)Nc1ccc2c(C)cc(=O)oc2c1 41.3%
CC(=O)Nc1ccc2nc(CN3CCC(CO)(CCc4ccccc4)CC3)ccc2c1 34.5%
CCCCCCCCNC(C)C(O)c1ccc(SC(C)C)cc1 (stereo not given) 46.5%
Cc1cc(C)cc(NS(=O)(=O)c2ccc(NC(=O)C3CCCCC3C(=O)O)cc2)c1 (stereo not given) 35.4%
Fc1ccc(NC(=S)N2CCSC2c2cccs2)cc1 (stereo not given) 17.1%
c1ccc2cc(CSCc3nc4ccccc4[nH]3)ccc2c1 42.5%
COc1ccc(C(=O)Nc2ccc(S(=O)(=O)Nc3nccc(C)n3)cc2)cc1OC 31.2%
CCC(=O)N1CCc2cc(S(=O)(=O)N3CCc4ccccc43)ccc21 10.5%
O=C(O)CC1NC(=S)N(c2ccccc2)C1=O (stereo not given) 29.9%
Brc1cccc(OCCCCN2CCCCC2)c1 29.7%
CC(C)Sc1nnc([C@H](Cc2ccccc2)NC(=O)OC(C)(C)C)o1 30.7%
Cc1nc(C)c(/C(O)=C/c2nc3ccccc3oc2=O)s1 44.5%
COc1ccc(C(=O)C2CCCN(C(=O)Cn3nc(C)cc3C)C2)cc1F (stereo not given) 36.5%
O=[N+]([O-])c1ccc(N2CCCCC2)cc1 32.1%
CCOC(=O)c1c(C)[nH]c2c1-c1ccccc1C(=O)C2=O 25.1%
